We go through 32 compounds from the supplement of paper PMC13380429.

Values without a mark were called inactive.

The assay relates to Vero E6 infected with SARS-CoV-2. The assay can be described thus: inhibition of SARS-CoV-2 cytopathic effect; higher = more antiviral protection, active = above 15. Conditions: 10000 nM; 48 h. (Damage to the host cells serves as the signal in cytopathic effect assays.)
Consider `Nc1nc(N)nc(NC2CC2)n1` [cyromazine], for which the “inhibition of SARS-CoV-2 cytopathic effect” value (“inhibition” for short) was 0.6%.

As to `CC(C)(C)NC(=O)N[C@H](C(=O)N1C[C@H]2[C@@H]([C@H]1C(=O)NC(CC1CCC1)C(=O)C(N)=O)C2(C)C)C(C)(C)C` (some centres not stated) [Boceprevir], the “inhibition” value was -0.53%.

Consider `COc1cc2c(cc1OC)-c1cc3nc4ccccc4nc3n1C(C)(C)C2`, for which the “inhibition” value is -7.6%.

As for `CCOc1cc([C@@H](CS(C)(=O)=O)N2C(=O)c3cccc(NC(C)=O)c3C2=O)ccc1OC` [apremilast], the “inhibition” value was -2.14%.

For `C=C1/C(=C\C=C2/CCC[C@]3(C)[C@@H]([C@H](C)CCCC(O)(C(F)(F)F)C(F)(F)F)CC[C@@H]23)C[C@@H](O)C[C@@H]1O` [falecalcitriol], the “inhibition” value is -2.37%.

`C1CCN2C[C@@H]3C[C@@H](CN4CCCC[C@@H]34)[C@H]2C1` [sparteine-sulfate]: the “inhibition” value was -2.55%.

Regarding `O=C(N[C@@H]1CC[C@@H](c2cccc(F)c2F)CN(CC(F)(F)F)C1=O)N1CCC(n2c(=O)[nH]c3ncccc32)CC1` [telcagepant], the “inhibition” value is 5.63%.

In the case of `CC#CCC(C)[C@H](O)/C=C/[C@@H]1[C@H]2C/C(=C/CCCC(=O)O)C[C@H]2C[C@H]1O` (some centres not stated) [iloprost], the “inhibition” value is -1.94%.

For `O=C(NNc1nc2cc(F)ccc2n2cccc12)c1cnccn1`, the “inhibition” value is -4.33%.

As to `O=C(c1ccc(C(=O)N2CCC(N3CCCC3)CC2)c(Nc2ccccc2)c1)N1CCC(N2CCCC2)CC1`, the “inhibition” value was -1.44%.

As to `COc1cc(NS(=O)(=O)c2ccc(N)cc2)nc(OC)n1` [sulphadimethoxine], the “inhibition” value is -0.74%.

Take `Cn1nc(C(C)(C)C)cc1C(=O)N[C@@H](Cc1cccc(Cl)c1)C(=O)NCC#N` [cathepsin-inhibitor-1]: the “inhibition” value is -1.36%.

For the compound `CCCCC[C@H](O)/C=C/[C@H]1[C@H](O)CC(=O)[C@@H]1CCCCCCC(=O)O` [alprostadil], the “inhibition” value was 0.55%.

`Oc1cc(Cl)ccc1Oc1ccc(Cl)cc1Cl` [triclosan]: the “inhibition” value is 7.81%.

As for `COc1cc(C2Oc3cc([C@H]4Oc5cc(O)cc(O)c5C(=O)[C@@H]4O)ccc3OC2CO)ccc1O` (some centres not stated) [silibinin], the “inhibition” value was 1.72%.

Regarding `CC(C)(C)c1nc(-c2cccc(NS(=O)(=O)c3c(F)cccc3F)c2F)c(-c2ccnc(N)n2)s1` [dabrafenib], the “inhibition” value was 13.1%.

For `Clc1cccc(SC2CCNCC2)n1` [anpirtoline], the “inhibition” value is -4.79%.

`Clc1ccc(COC(Cn2ccnc2)c2ccc(Cl)cc2Cl)c(Cl)c1` (configuration not stated) [miconazole]: the “inhibition” value was -4.16%.

For `O=C(NC1(c2ccccc2)CC1)c1c(CN2CCC(N3CCCCC3)CC2)c(-c2cccc(C(F)(F)F)c2)nc2cc(Br)ccc12`, the “inhibition” value is -13.1%.

For `O=C(O)/C=C(/CC(=O)O)C(=O)O` [cis-aconitic-acid], the “inhibition” value is 0.81%.

`CC(C)OC(=O)C1=CN(C(=O)c2ccc(F)c(F)c2)CC(C)(C)c2c1[nH]c1ccccc21`: the “inhibition” value is -3.87%.

On to `C[C@H](Cc1cc2c(c(C(N)=O)c1)N(CCCO)CC2)NCCOc1ccccc1OCC(F)(F)F` [silodosin], for which the “inhibition” value was 3.11%.

Regarding `O=C(O)c1cc(/N=N/c2ccc(S(=O)(=O)Nc3ccccn3)cc2)ccc1O` [sulfasalazine], the “inhibition” value was 0.47%.

For `CCCN(CCC)C(=O)C(CCC(=O)O)NC(=O)c1ccccc1` (configuration not stated) [proglumide], the “inhibition” value is -1.09%.

In the case of `COc1ccc2cccc(CCNC(C)=O)c2c1` [agomelatine], the “inhibition” value is 0.7%.

For `COc1cc(-c2cc(-c3cccc(O)c3)cnc2N)cc(OC)c1OC`, the “inhibition” value is 2.09%.

Consider `Cc1ccc(Nc2c(F)cccc2Cl)c(CC(=O)O)c1` [lumiracoxib], for which the “inhibition” value was -0.38%.

Consider `CC(=O)OC[C@H]1O[C@@H](n2ccc(=O)[nH]c2=O)[C@H](OC(C)=O)[C@@H]1OC(C)=O` [uridine-triacetate], for which the “inhibition” value is -0.59%.

For the compound `CN(Cc1cc(Br)cc(Br)c1N)C1CCCCC1` [bromhexine], the “inhibition” value is 11.6%.

`Cc1cc(C(C)(C)C)cc(C)c1CC1=NCCN1` [xylometazoline]: the “inhibition” value is -6.68%.

Take `OCc1cncc(F)c1` [5-fluoro-3-pyridyl-methanol]: the “inhibition” value was -2.94%.

As to `O=C(O)c1ccccc1-c1ccc(C(F)(F)F)cc1` [xenalipin], the “inhibition” value is -2.23%.
